TbPYK inhibitor: qHTS of Trypanosoma Brucei Inhibitors; pyruvate kinase (Trypanosoma brucei), Q57TT1; 410,000 tested, 0.12% active; Potency, µM (top dose mostly 76.8 µM), for the others: at the highest dose activity, negative = inhibition, usual class: inhibitors; TbPYK enzyme, Kinase-Glo Plus ATP luminescence, 45 min; AID 624173, 2012; further: nearly all actives have a fitted effect of over 50% in size
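ADP (130 uM final) triggers the TbPYK reaction after compound addition; incubation is 45 min at room temperature. Kinase-Glo Plus is then added and luminescence imaged. Normalized data are fitted to concentration-effect curves.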
RE007 growth inh: qHTS Assay for Inhibitors of the HIV-1 protein Vpr | Potency, µM (doses to about 92.2 µM), without a hit: at the top dose activity change, negative = less growth, actives largely listed as inhibitors | 360,000 tested, 0.21% active | AID 651644, 2012 | S. pombe RE007 Vpr strain, BacTiter-Glo ATP luminescence, 24 h; active means well fitted falling curve with a large enough effect; inconclusive means small, poorly fitted or top-dose-only effect; inactive means no such curve, though single readings can be large or run the other way; further: nearly all actives have a fitted effect of over 50% in size
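Fission yeast RE007 carrying one integrated HIV-1 vpr copy, seeded at OD 0.01 in PMG+AL medium with 23 nL pinned compound. Grown 24 h at 30 degrees; viability read by BacTiter-Glo luminescence after 5 min.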
LmPK inhibitor: qHTS Assay for Inhibitors of Leishmania Mexicana Pyruvate Kinase (LmPK); Q27686; 290,000 tested, 0.37% active; AID 1721, 2009; purified LmPK, Kinase-Glo ATP luminescence, 1 h; Potency, µM (top dose mostly 57.5 µM), for inactives: at the top dose activity change, negative = inhibition, most hits filed as inhibitors
Target sequence (Q27686 whole entry, looked up): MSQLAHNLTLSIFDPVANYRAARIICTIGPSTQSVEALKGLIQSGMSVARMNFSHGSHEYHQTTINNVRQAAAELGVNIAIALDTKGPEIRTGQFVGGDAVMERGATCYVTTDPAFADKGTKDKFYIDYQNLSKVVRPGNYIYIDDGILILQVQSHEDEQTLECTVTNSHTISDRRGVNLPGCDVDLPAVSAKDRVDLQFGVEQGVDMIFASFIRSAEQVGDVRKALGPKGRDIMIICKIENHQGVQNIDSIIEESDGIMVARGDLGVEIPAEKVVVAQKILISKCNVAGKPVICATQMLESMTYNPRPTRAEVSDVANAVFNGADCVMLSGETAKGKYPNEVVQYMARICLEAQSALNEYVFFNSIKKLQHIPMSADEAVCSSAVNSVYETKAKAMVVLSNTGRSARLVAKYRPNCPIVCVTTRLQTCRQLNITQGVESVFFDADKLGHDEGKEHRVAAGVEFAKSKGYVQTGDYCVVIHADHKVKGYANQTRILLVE
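Purified LmPK (0.1 nM) converted ADP (0.1 mM) to ATP with PEP (0.5 mM) in imidazole buffer pH 7.2 with KCl and MgCl2, 1 h at room temperature. ATP was read by Kinase-Glo luminescence; data normalized to uninhibited and no-enzyme controls.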
AMA1-RON2 inh: qHTS for Inhibitors of AMA1-RON; Towards Development of Antimalarial Drug Lead: Primary Screen. Plasmodium falciparum AMA1 (3D7) - RON2 peptide interaction. AlphaScreen AMA1-biotinylated RON2 peptide binding. Potency, µM (highest dose often 58.2 µM), for the others: at the highest dose activity change, negative = inhibition, hits mostly inhibitors. 360,000 tested, 0.2% active;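 further: 0% = vehicle wells and -100% = peptide control; nearly all actives have a fitted effect of over 45% in size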
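AMA1 (3D7) with his tag at 25 nM final met compounds first, then biotinylated RON2 peptide at 25 nM; detection used donor plus acceptor beads, 10 µg/mL apiece, read by AlphaScreen after 30 min at room temperature.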
Sm TGR inh: qHTS Assay for the Inhibitors of Schistosoma Mansoni Peroxiredoxins | Potency, µM (highest dose often 114 µM), for inactives: top-dose activity change, negative = inhibition, usual class: inhibitors | 360,000 tested, 3% active | purified TGR, DTNB reduction, TNB absorbance 405 nm; further: nearly all actives have a fitted effect of over 60% in size
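TGR 20 nM + NADPH 100 uM (dispensed conc.), cpd preinc 15 min RT; start with NADPH (500 uM addition) then DTNB (15 mM addition). Kinetic TNB absorbance, 405 nm filter. Four-parameter Hill fit across titration.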
Numbers without * were called inactive; ? = inconclusive; / = no result given; [ ] = remark or other dose. Shown are actives, neighbours in structure and some others; about 3.2% of the full set was active somewhere. Unless noted, the call rests on the fitted dose curve; in most records, active means well fitted curve in the direction sought with a large enough effect; inconclusive means small, poorly fitted or top-dose-only effect, or another doubt; inactive means no such curve, though single readings can be large; an effect the other way counts as inactive or inconclusive. Unless noted, on the % scale 0 is the no-effect control and ±100 the full control effect; potency means the concentration at half of the fitted maximal effect.

SMILES	TbPYK inhibitor	RE007 growth inh	LmPK inhibitor	AMA1-RON2 inh	Sm TGR inh
Cc1ccc2cccc(NC(=O)c3ccc(-c4ccc(Br)cc4)o3)c2n1	1.6%	/	/	/	-19.8%
Cc1ccc(NC(=S)NCCSc2ccc(Cl)cc2)cc1	-2.1%	-6.3%	11.6%	21.3%	-15.6%
COc1ccc(Br)cc1CNc1ccc(O)cc1	0.5%	?	1.8%	?	28.2µM*
OCCCNC(=S)Nc1ccc(Br)cc1Cl	3.1%	23.5%	-0.6%	-8.6%	3.16µM*
CCOC(=O)c1c(C)c(C(=O)NCc2ccc(Cl)cc2)c(C)n1C	1.3%	/	/	/	2.7%
CC(=O)C1=C(C)OC(N)=C(C#N)C1c1cccc2ccccc12 (stereo not drawn)	-1.2%	-1.7%	0.9%	5.9%	11.2µM*
CC(=O)NNC(=S)Nc1cc(S(=O)(=O)N(C)C)ccc1C	3.7%	0.6%	1.2%	22.0%[11.6 µM]	-22.2%
CCOC(=O)Oc1ccc(/C=C2\N=C(C)OC2=O)cc1	-9.1%	7.0%	1.4%	17.4%	12.6µM*
COC(=O)c1ccccc1NC(=S)NC(=O)CC(C)C	9.7%	5.3%	-4.1%	5.3%	-23.3%
O=C(/C=C/c1ccco1)N(c1ccccn1)c1ccccn1	-16.3%	1.9%	2.1%	-1.6%	31.6µM*
Fc1cccc(Cl)c1C1Nc2cccc3cccc(c23)N1	0.0%	-12.8%	-0.8%	-26.3%	?
COc1cc(C(=O)OCc2cc(=O)n3ccsc3n2)cc(OC)c1OC	6.1%	/	/	/	2.4%
Cc1cc(C)cc(NC(=S)NC2CC3CCCC(C2)N3C2CC2)c1 (stereo not drawn)	2.5%	10.5%	0.2%	-0.5%	/
CCN(CC)c1ccc(NC(=O)C(C)C)cc1	-13.8%	-2.0%	-2.5%	-4.1%	-16.4%
Cc1cc(NCCCn2ccnc2)n2nc(-c3ccc(Cl)cc3)cc2n1	2.9%	-3.5%	0.6%	-1.8%	/
O=C(CCl)N1CCN(S(=O)(=O)c2ccc3c(c2)OCCCO3)CC1	1.2%	2.5%	/	-6.1%	15.8µM*
O=C(c1nc2ccc(Cl)cn2c1CN1CCC(CO)CC1)N1CCc2ccccc2C1	12.8%	-3.2%	2.5%	4.9%	7.1%
S=C(Nc1ccccc1)Nc1ccc(Cl)cc1Cl	3.2%	4.3%	3.4%	14.8%	25.1µM*
COc1ccc(N2CCN(C(=O)c3cccc(NC(=O)c4nsc5ccccc45)c3)CC2)cc1	-9.5%	/	/	/	-1.6%
COc1ccc(-c2cn3nc(N4CCCC(C(=O)Nc5cccc(Cl)c5C)C4)sc3n2)cc1 (stereo not drawn)	5.1%[15.4 µM]	/	/	/	-1.1%
O=C1c2ccccc2C(=O)c2ccccc21	0.6%	/	/	/	/
CCCCNc1cc(N2CCN(C3CCCCC3)CC2)c2noc3c2c1C(=O)c1ccccc1-3	-4.4%	/	/	/	3.6%
CCn1cc2nc(SCc3cccc(C(F)(F)F)c3)n(Cc3ccc(C)cc3)c(=O)c2n1	5.0%	/	/	/	19.0%
CCn1cc(S(=O)(=O)c2ccc(C)cc2)[nH]c1=O	3.0%	4.8%	5.5%	5.4%	6.2%
COC(=O)CCC(=O)OC1(C)C(=O)C2=CN(CCCCO)C(c3ccc(OC)cc3)=CC2=C(Br)C1=O (stereo not drawn)	/	/	0.2%	/	44.7µM*
SMILES	TbPYK inhibitor	RE007 growth inh	LmPK inhibitor	AMA1-RON2 inh	Sm TGR inh
Cc1cc(SCC(=O)N/N=C/c2ccc(O)c(O)c2O)c(C)cc1Br	9.8%	?	-4.0%	27.8%	35.5µM*
COc1cc(/C=C/C(=O)c2ccc([N+](=O)[O-])o2)ccc1O	-4.9%	12.6µM*	/	21.5%	3.16µM*
O=C(Nc1ccc(S(=O)(=O)N(Cc2ccccc2)c2ccccc2)cc1)c1ccc(F)cc1	-0.8%	/	/	/	2.0%
CC1CC(C)CN(C(=O)Cn2c(=O)n(CCCCC(=O)NC3CCCC3)c(=O)c3ccccc32)C1 (stereo not drawn)	0.7%	3.4%	-9.4%	0.5%	28.2µM*
CCOc1ccc(CCNC(=O)CCSCc2ccc(Cl)cc2)cc1OCC	0.0%	/	/	/	-0.6%
COc1ccc2[nH]c(=O)c(CN(C3CCCCC3)C(c3nnnn3Cc3ccco3)C(C)C)cc2c1 (stereo not drawn)	-19.4%	7.5%	7.3%	0.1%	12.6µM*
COc1cc(/C=C2/C(=O)CNC2=O)ccc1O	?	-3.6%	-3.6%	-7.5%	-2.2%
Cc1noc(/C=C/c2cccs2)c1S(=O)(=O)N1CCC(C(=O)NCc2ccccc2Cl)CC1	1.7%	/	/	/	0.7%
CC(C)CCn1nnc2sc(-c3ccccc3)cc2c1=O	-2.8%	/	/	/	-1.7%
C=CCN(CC=C)Cc1c(O)ccc2c1oc(=O)c1ccccc12	-21.6%	-15.8%	/	21.2µM*	/
CC(=O)SCC(CC(=O)c1ccc(C)cc1)C(=O)O (stereo not drawn)	15.7%	/	/	/	/
COC(=O)N/N=C/c1ccc(OC(=O)/C=C/c2ccco2)cc1	-3.5%	-12.3%	6.0%	?	?
COC(=O)c1c(C)oc2c1cc(NS(=O)(=O)c1ccc(C(=O)O)cc1)c1ccccc12	-13.6%	-2.1%	11.2%	-0.2%	50.1µM*
Cc1cc(Nc2ccccc2)c2c([N+](=O)[O-])cc(C)c(C)c2n1	-1.3%	-6.7%	1.6%	?	0.1%
O=C(O)CCCNc1cc(N2CCC3(CC2)OCCO3)c2noc3c2c1C(=O)c1ccccc1-3	/	/	?	/	8.91µM*
Cc1nnc(N2C(=O)c3cccc4c([N+](=O)[O-])ccc(c34)C2=O)s1	2.9%	?	4.7%	4.0%	4.47µM*
Cc1ccc(NC(CC(=O)c2ccccc2)C(=O)O)cc1Cl (stereo not drawn)	-2.7%	0.0%	-14.6%	1.3%	0.794µM*
COc1cccc(-n2nc(C#N)c(Cl)cc2=O)c1	0.5%	?	-4.3%	-22.0%	2.51µM*
CC(=O)Nc1ccc(NS(=O)(=O)c2ccccc2)c2ccccc12	4.1%	2.1%	-0.9%	-1.2%	0.3%
COc1ccccc1NS(=O)(=O)c1ccc2nc(CCl)[nH]c2c1	-5.8%	1.4%	0.9%	2.6%	35.5µM*
O=C(c1nc2ccc(Cl)cn2c1CN1CCCC1)N1CCc2ccccc2C1	2.1%	-4.0%	10.9%	-4.7%	39.8µM*
O=C(N/N=C/C=C/c1ccco1)c1ccccc1Cl	-16.7%	-14.5%	-4.8%	53.2%	?
O=C1CSC(c2ccncc2)N1Cc1ccco1 (stereo not drawn)	-18.5%	-8.0%	-1.2%	1.2%	22.4µM*
CCN(C(=O)COC(=O)c1cc(-c2cccs2)nc2ccccc12)C1CCS(=O)(=O)C1 (stereo not drawn)	0.7%	-4.1%	-0.2%	5.7%	-9.9%

From PubChem
